# Shown are actives, neighbours in structure and some others; about 11% of the full set was active somewhere.
# OTUD3 block = blocks human OTUD3 ubiquitin-rhodamine cleavage; purified OTUD3, Ub-rhodamine fluorescence, 2 h; inhibition, % at 25 µM; 47,000 compounds, 0.7% hits
# Target sequence (Q5T2D3 whole entry, looked up): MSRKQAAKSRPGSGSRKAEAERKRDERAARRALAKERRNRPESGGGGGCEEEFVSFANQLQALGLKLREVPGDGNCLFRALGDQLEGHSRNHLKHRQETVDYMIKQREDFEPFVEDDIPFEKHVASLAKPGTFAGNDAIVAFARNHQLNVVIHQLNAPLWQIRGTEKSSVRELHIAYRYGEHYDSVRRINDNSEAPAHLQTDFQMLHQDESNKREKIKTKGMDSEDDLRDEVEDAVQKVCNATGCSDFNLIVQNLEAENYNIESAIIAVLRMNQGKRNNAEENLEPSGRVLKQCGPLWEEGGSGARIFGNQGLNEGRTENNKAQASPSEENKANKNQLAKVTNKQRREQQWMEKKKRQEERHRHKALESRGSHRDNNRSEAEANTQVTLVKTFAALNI
# USP17 inh = blocks human USP17 ubiquitin-rhodamine cleavage. A8MUK1. purified USP17, Ub-rhodamine cleavage fluorescence, 3 h. inhibition, % at 50 µM. 47,000 compounds, 6.5% hits. AID 1645855
# USP28 block = inhibitors of human USP28 deubiquitinase; Q96RU2; purified USP28, Ub-rhodamine cleavage fluorescence, 30 min; inhibition, % at 25 µM; 47,000 compounds, 3% hits
# USP30 block = blocks human USP30 ubiquitin-rhodamine cleavage | Q70CQ3 | purified USP30, Ub-rhodamine cleavage fluorescence | inhibition, % at 25 µM | 47,000 compounds, 5.3% hits | AID 1645860
# Numbers stand for hits; i = inactive; nt = no result shown. Cut-off read from the data, not from the text of the source: active = inhibition above about 30%; inactive = the rest.
SMILES,OTUD3 block,USP17 inh,USP28 block,USP30 block
O=C(CCCn1c(=O)c2sccc2n(CC(=O)NCCC2=CCCCC2)c1=O)NCc1ccc2c(c1)OCO2,i,50,32,i
Cc1cccc(NC(=O)c2cnc(N3CCCC3)nc2C)c1,i,i,i,i
CCC(Sc1nc2cc(OC)c(OC)cc2c2nc(C)nn12)C(=O)Nc1cccc(C)c1 (centres undefined),i,i,i,i
COc1ccc2nc3c(cc2c1)CN(CC1CC1)C(=O)CO3,i,i,i,40.0
O=C1NCC2(C/C=C/CCOc3ccccc31)CCN(C(=O)c1ccnc(N3CCCC3)c1)CC2,42,95,72,88
COc1ccc(-c2cc(-c3ccc(F)cc3)[nH]c(=O)c2C#N)cc1,i,nt,i,79.0
Cc1ccc(-c2csc(-n3ncc(C(=O)N4CCN(C(=O)Nc5cccc6ccccc56)C(C)C4)c3C(C)C)n2)cc1 (centres undefined),i,63,i,i
Cc1c(C)n(-c2ccccc2)c2ncn(CC(=O)NCc3ccccc3F)c(=O)c12,i,i,i,i
COc1ccccc1CNC(=O)CCCCn1c(=O)c2ccccc2n(Cc2ccccc2C#N)c1=O,i,65,i,i
CNc1nc2c(c(=O)n1-c1ccccc1)CCN(C(=O)c1ccc(OC)cc1)C2,i,i,i,i
COc1ccc(-c2nn(-c3ccccc3)cc2/C=C/C(=O)Nc2ccc(C(C)=O)cc2)cc1OC,46.8,55.2,48.1,83.5
O=C(NCC1CC1)c1nc2c(o1)CN(C(=O)c1cccnc1)C2,i,i,i,i
COc1cccc(-c2nc3n(n2)C(c2ccncc2)C(C(N)=O)=C(C)N3)c1 (centres undefined),i,i,i,30
N#Cc1c(F)cccc1N1CCC(C2CCCCCN2C(=O)C2CC2)CC1 (centres undefined),i,i,i,34.4
CCN1CCN(c2ncc3c(=O)n(CCc4ccccc4)ccc3n2)CC1,i,i,i,39.0
COc1ccc2c(c1)C=C(C(=O)Nc1ncc(Cc3ccc(C)cc3)s1)C=CO2,i,i,i,i
CC(=O)/C=C/C1(O)C(C)=CC(=O)CC1(C)C (centres undefined),i,i,i,33
Cc1ccc2c(Nc3ccccc3)c(-c3nc(C)no3)cnc2n1,i,i,i,i
CC1=C(C(=O)Nc2c(C)cc(C)cc2C)C2(CCC(C)CC2)OC1=O (centres undefined),i,34,i,i
CC1(C)CC(=O)c2ccc(OCc3ccc([N+](=O)[O-])cc3)cc2O1,i,i,35.7,i
Cc1cnc(-c2nccnc2C2CCCN(C(=O)c3cccc(F)c3)C2)[nH]1 (centres undefined),i,i,i,i
O=C(COc1coc(CN2CCc3ccccc3C2)cc1=O)Nc1ccc(F)cc1,i,i,i,i
O=C(CN(c1ccc(F)cc1)S(=O)(=O)c1ccccc1)N1CCC(Cc2ccccc2)CC1,i,i,i,i
COc1ccc2cc3c(nc2c1)OC(=O)N(Cc1ccc(F)cc1)C3,i,i,i,i
Cc1cnnn1-c1ccc(C(=O)Nc2cccc(Cl)c2)cc1,i,80.4,i,54.2
SMILES,OTUD3 block,USP17 inh,USP28 block,USP30 block
O=C(Nc1ccc2c(c1)OCO2)C1CC(=O)N(c2ccc3c(c2)OCCO3)C1 (centres undefined),i,i,i,i
CC1=C(C(=O)N2CCCCC2)C(c2ccc(Br)cc2)n2ncnc2N1 (centres undefined),i,nt,47,i
CC(C)(C)c1cc(NC(=O)CSc2nnc(C3CC3)n2Cc2ccccc2)on1,i,i,i,i
O=C(Nc1cc(Cl)ccc1O)c1ccc(Cn2cnc3ccccc3c2=O)cc1,i,45,i,i
O=C(O)c1ccc(NCc2nc3ccccc3n2Cc2ccccc2F)cc1,i,i,i,i
Cn1c(-c2c(N)n(Cc3ccc(Cl)cc3)c3nc4ccccc4nc23)nc2ccccc21,i,i,i,i
O=C(Nc1nccnc1C(=O)N1CCN(c2ccccc2)CC1)c1ccccc1,i,i,i,i
COc1ccccc1C1C2=C(NCCN=C2c2ccccc2)C(=O)N1c1ccccc1 (centres undefined),i,i,i,i
O=C(Cn1c(CSc2ccccc2)nc2ccccc21)Nc1ccccc1F,i,i,65,i
O=C1C[C@@H](O)[C@H](O)[C@@]23O[C@@]12C1(Oc2cccc4cccc(c24)O1)[C@@H]1O[C@@H]1[C@@H]3O,33,81,46,i
COc1ccc(C)cc1NC(=O)COC(=O)CCCc1c[nH]c2ccccc12,i,i,i,i
CC(C)NS(=O)(=O)c1ccc(OCC(=O)N2CCC(Cc3ccccc3)CC2)cc1,i,i,78.6,32.3
CCn1ccc(C(=O)N2CCCn3nc(-c4ccncc4)cc3C2)n1,i,i,i,i
Cc1sc(-c2cccnc2)nc1OC(=O)c1ccc(S(C)(=O)=O)cc1Cl,i,i,i,i
Cc1ccc(Cn2nnc(-c3noc(-c4ccc[nH]4)n3)c2C)cc1,i,i,62,i
O=C([C@H]1C[C@@H]2CN(S(=O)(=O)c3ccccc3)C[C@H]1O2)N1CCCC1,i,i,i,i
CN(C)c1cc(-n2cnc(C(=O)Nc3ccccc3)c2)ncn1,i,i,i,i
CC(=O)c1cccc(NC(=O)c2ccc3c(c2)CCN3C(=O)C2CC2)c1,i,i,i,i
Cc1ccc(-c2nc(NC(=O)COc3cc(C)cc(C)c3)no2)cc1,i,i,i,i
CC1(C)Cc2c(sc3nc(SCc4ccccc4)nc(SCC(=O)Nc4ccccc4)c23)CO1,i,i,i,i
Cc1ccc(C(=O)NCc2ccc3c(c2)OCO3)cc1S(=O)(=O)N1CCCC1,i,i,i,i
Cc1ccccc1CNC(=O)C1CCc2nc(N3CCOCC3)ncc2C1 (centres undefined),i,i,i,i
O=C(O)c1cc([N+](=O)[O-])ccc1N1CCC(Cc2ccccc2)CC1,i,i,i,31
CC1Cc2cc(S(=O)(=O)NCCN3CCCCCC3)ccc2N1C(=O)C1CC1 (centres undefined),i,i,39,i
CCNc1nc(SCC(C)=O)nc2sc3c(c12)CCC(C)C3 (centres undefined),i,58,i,34
SMILES,OTUD3 block,USP17 inh,USP28 block,USP30 block
COC(=O)c1sc2ccccc2c1NC(=O)c1ccc(Br)s1,i,70,i,i
COc1ccc(CNC(=O)c2c(O)c3cccnc3n(-c3ccccc3)c2=O)cc1,i,i,i,i
C=c1nc2c(c(=O)n1C1CCCC1)=C(O)c1ccccc1N2C,i,i,i,i
COCCC(=O)N1C[C@@H]2C[C@]2(c2ccccc2)C(=O)c2ccccc21,i,i,i,i
COc1ccc(NC(=O)C2[C@@H]3C(=O)N(C4CCCCC4)C(=O)[C@@H]3[C@H]3c4ccccc4C=CN23)cc1 (some centres undefined),i,60,i,i
CC(Nc1ncnc2c1sc1nc(N3CCOCC3)c3c(c12)CCC3)c1ccccc1 (centres undefined),i,51,i,i
Cc1nn2c(CNS(=O)(=O)c3ccccc3)c(C)nc2s1,i,i,i,i
O=C(NCCc1ccccc1)c1nnn(Cc2cccc(Cl)c2)c1-n1cccc1,i,i,78,i
CC(C)=CCOc1ccc(C[C@H]2NC(=O)[C@@H](C)NC(=O)[C@@H](Cc3ccc(O)cc3)NC(=O)CNC(=O)[C@H](C)NC(=O)[C@H](Cc3ccccc3)OC2=O)cc1,i,i,i,i
O=C(NCc1ccco1)c1ccc2c(c1)N(Cc1cccc(Cl)c1)C(=O)c1ccccc1S2,i,38,i,i
Cc1nn(-c2ccc([N+](=O)[O-])cc2)c(C)c1-c1nc2ccccc2[nH]1,i,i,36.7,63.4
Cc1oc(C2CCN(S(=O)(=O)c3ccccc3F)CC2)nc1C(=O)N(C)C,i,i,i,i

# Screens from PubChem.
